Source: PubChem BioAssay (EPA / NIEHS)
Where “and” joins values, the source holds several entries; their conditions need not be identical. Identical values can stand only once. Some compounds were tested as several samples or in several runs, with calls that do not always agree. Calls of active or inactive are those of the source. How the source made its calls: active means hit-call score of the fitted dose curve at least 0.9, where 1 is the maximum; inactive means score below 0.9.

Experiments:
[1] = read-out: Interferon-inducible T-cell alpha chemoattractant (ITAC), CXCL11 (gene 6373); experiment: BSK_BE3C_ITAC: BioMAP Diversity Plus: BE3C Assay for Interferon-inducible T-cell alpha chemoattractant (ITAC) Biomarker Activity (AID 2284279); settings: primary human bronchial epithelial cells
Outline: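 Steps: dose human bronchial epithelial cells with chemical; incubate 24 h; measure I-TAC by ELISA; fit endpoint in positive direction against DMSO control. Cytotoxicity was checked in parallel cultures by SRB staining at harvest.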

[2] = read-out: Interleukin-8 (IL8), CXCL8 (gene 3576); experiment: BSK_BE3C_IL8: BioMAP Diversity Plus: BE3C Assay for Interleukin-8 (IL8) Biomarker Activity (AID 2284280); settings: primary human bronchial epithelial cells
Outline: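 Dose human bronchial epithelial cells with chemical; incubate 24 h; quantify IL-8 by ELISA; fit response upward versus DMSO controls.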

[3] = read-out: Epidermal growth factor receptor (EGFR), EGFR (gene 1956); experiment: BSK_BE3C_EGFR: BioMAP Diversity Plus: BE3C Assay for Epidermal growth factor receptor (EGFR) Biomarker Activity (AID 2284281); settings: primary human bronchial epithelial cells
Outline: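 ELISA read-out of EGFR levels on human bronchial epithelial primary cells collected 24 h post-dosing. DMSO served as negative control and baseline for gain-of-signal fitting.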

KRT18 (gene 3875) = experiment: BSK_BE3C_Keratin818: BioMAP Diversity Plus: BE3C Assay for Keratin 818 Biomarker Activity (AID 2284282); settings: primary human bronchial epithelial cells
Outline: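 ELISA read-out of Keratin 8/18 in BE3C human bronchial epithelial cultures, 24 h post-dosing; positive-direction fit vs DMSO baseline.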

[4] = read-out: Matrix Metallopeptidase 9 (MMP9), MMP9 (gene 4318); experiment: BSK_BE3C_MMP9: BioMAP Diversity Plus: BE3C Assay for Matrix Metallopeptidase 9 (MMP9) Biomarker Activity (AID 2284283); settings: primary human bronchial epithelial cells
Outline: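 ELISA read-out of MMP-9 after 24 h compound exposure of human lung bronchial epithelial primary cells (BE3C). Fit in gain direction vs DMSO negative control; total protein by SRB in parallel cultures flagged overt cytotoxicity.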

[5] = read-out: Plasminogen activator inhibitor-1 (PAI1), SERPINE1 (gene 5054); experiment: BSK_CASM3C_PAI1: BioMAP Diversity Plus: CASM3C Assay for Plasminogen activator inhibitor-1 (PAI1) Biomarker Activity (AID 2284284); settings: primary human coronary artery smooth muscle cells;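 further: PAI-1 protein level measured by ELISA 24 h after dosing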
[6] = read-out: Monocyte Chemoattractant Protein-1 (MCP1), CCL2 (gene 6347); experiment: BSK_hDFCGF_MCP1: BioMAP Diversity Plus: hDFCGF Assay for Monocyte Chemoattractant Protein-1 (MCP1) Biomarker Activity (AID 2284285); settings: primary human foreskin fibroblasts
Outline: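 MCP-1 ELISA readout was taken 24 hours after dosing primary human dermal fibroblasts in the hDFCGF system, with DMSO as baseline. Parallel sulforhodamine B staining of total protein tracked overt cytotoxicity.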

[7] = read-out: Vascular cell adhesion molecule 1 (VCAM1), VCAM1 (gene 7412); experiment: BSK_IMphg_VCAM1: BioMAP Diversity Plus: IMphg Assay for Vascular cell adhesion molecule 1 (VCAM1) Biomarker Activity (AID 2284286); settings: primary human endothelial cells with macrophages
Outline: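 ELISA read-out of VCAM-1 on venular endothelial cell/macrophage co-cultures at 24 h post-treatment, with DMSO as baseline and positive-direction fitting. Parallel sulforhodamine B total-protein staining (560 nm) served as the overt cytotoxicity measure.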

[8] = read-out: Intercellular Adhesion Molecule 1 (ICAM1), ICAM1 (gene 3383); experiment: BSK_hDFCGF_ICAM1: BioMAP Diversity Plus: hDFCGF Assay for Intercellular Adhesion Molecule 1 (ICAM1) Biomarker Activity (AID 2284287); settings: primary human foreskin fibroblasts
Outline: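 ICAM-1 ELISA readout 24 h after dosing, DMSO as baseline, in human dermal foreskin fibroblast cultures. Cytotoxicity checked in parallel wells by SRB staining (0.1% SRB, 10% TCA fixation, 560 nm).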

CD40, CD40 (gene 958) = experiment: BSK_IMphg_CD40: BioMAP Diversity Plus: IMphg Assay for CD40 Biomarker Activity (AID 2284288); settings: primary human endothelial cells with macrophages
Outline: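 ELISA read-out of cell-surface CD40 at 24 h in human venular endothelial cell/macrophage co-cultures. Activity fitted in the positive direction against DMSO; parallel SRB staining (560 nm) gauges overt cytotoxicity.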

| Structure (SMILES) | outcome [1] | outcome [2] | outcome [3] | outcome (KRT18 (gene 3875)) | outcome [4] | outcome [5] | outcome [6] | outcome [7] | outcome [8] | outcome (CD40, CD40 (gene 958)) | AC50 [1] | AC50 [6] | AC50 [8] | AC50 (CD40, CD40 (gene 958)) | AC50 [7] | AC50 [4] |
| --- | --- | --- | --- | --- | --- | --- | --- | --- | --- | --- | --- | --- | --- | --- | --- | --- |
| FC(F)(F)C(F)(C(F)(F)F)C(F)(F)C(F)(F)CC1CO1 (stereo unspecified) | inactive | inactive | inactive | inactive | inactive | inactive | inactive | inactive | inactive | inactive | – | – | – | – | – | – |
| OCC(F)(F)OC(F)(F)C(F)(F)OC(F)(F)CO | inactive | inactive | inactive | inactive | inactive | inactive | inactive | inactive | inactive | inactive | – | – | – | – | – | – |
| O=C(O)C(F)(F)OC(F)(F)C(F)(F)OC(F)(F)F | inactive | inactive | inactive | inactive | inactive | inactive | inactive | inactive | inactive | inactive | – | – | – | – | – | – |
| OCC(F)(F)OC(F)(F)C(F)(F)OC(F)(F)C(F)(F)OC(F)(F)CO | inactive | inactive | inactive | inactive | inactive | inactive | – | inactive | inactive | inactive | 30 µM (active) | 30 µM (active) and 23.7 µM (active) | 33.8 µM (active) | 30 µM (active) | – | – |
| O=C(O)C=CC(F)(C(F)(F)F)C(F)(F)F | inactive | inactive | inactive | inactive | inactive | inactive | inactive | inactive | inactive | inactive | – | – | – | – | – | – |
| O=C(O)C(F)(F)OC(F)(F)C(F)(F)OC(F)(F)C(=O)O | inactive | inactive | inactive | inactive | inactive | inactive | inactive | inactive | inactive | inactive | – | – | – | – | – | – |
| C=CC(=O)OCC(F)(F)C(F)F | inactive | inactive | inactive | inactive | inactive | inactive | – | inactive | – | – | – | 40.7 µM (active) and 41.8 µM (active) | 43.5 µM (active) and 29.6 µM (active) | 21.6 µM (active) and 23.6 µM (active) | 30 µM (active) | – |
| CC(O)C(F)(F)C(F)(F)F (stereo unspecified) | inactive | inactive | inactive | inactive | inactive | inactive | inactive | inactive | inactive | inactive | – | – | – | 2.17 µM (active) | – | – |
| COP(=O)(CCC(=O)NCO)OC | inactive | inactive | inactive | inactive | inactive | inactive | inactive | – | inactive | – | – | – | – | – | – | – |
| OCC(F)(F)OC(F)(F)C(F)(F)OC(F)(F)C(F)(F)OC(F)(F)F | inactive | inactive | inactive | inactive | inactive | inactive | inactive | inactive | inactive | – | – | – | 19.2 µM (active) | 7.58 µM (active) and 49.2 µM (active) | 47.7 µM (active) | – |
| O=C(O)C(F)(OC(F)(F)C(F)(F)C(F)(F)F)C(F)(F)F (stereo unspecified) | inactive | inactive | inactive | inactive | inactive | inactive | inactive | inactive | inactive | inactive | – | – | – | – | – | 1.45 µM (active) |
| COC(=O)C(F)(F)C(F)(F)OC(F)(C(F)(F)F)C(F)(F)OC(F)=C(F)F (stereo unspecified) | – | inactive | inactive | inactive | inactive | inactive | inactive | inactive | inactive | inactive | 3.93 µM (active) and 4.84 µM (active) | – | – | – | – | – |
| NC(=O)C(F)(F)C(F)(F)F | inactive | inactive | inactive | inactive | inactive | inactive | inactive | inactive | inactive | inactive | – | – | – | – | – | – |
| O=S(=O)(F)C(F)(F)C(F)(F)C(F)(F)C(F)(F)C(F)(F)C(F)(F)C(F)(F)C(F)(F)F | inactive | inactive | inactive | inactive | inactive | inactive | inactive | inactive | inactive | inactive | – | – | – | – | – | – |
| O=C(O)C(F)(F)C(F)(F)C(=O)O | inactive | inactive | inactive | inactive | inactive | inactive | inactive | inactive | inactive | inactive | – | – | – | – | – | – |
